Assay results published in the supplement of paper PMC10849652.
About 7,900 targets were measured; listed, in parts, are those with a hit and a random draw of the rest. About 0.6% of all pairs of compound and target were hits. Unmarked numbers belong to inactive results.

Compound: CC1=C2C(=CC=C1)N=C(N(C2=O)C3=CC=CC=C3C)CN4C=NC5=C(N=CN=C54)N
Assay: log2 fold change, soluble protein after heating vs DMSO (PISA); higher = thermal stabilisation; K562 cells, 10 uM, 30 min; active = over 0.2 and 3.5 SD of the protein, either way, in both replicates (recomputed)
Summary of the method: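 Soluble protein was quantified by TMTpro 16plex LC-MS/MS after channel sums were equalised. It was obtained as the supernatant after 21,000xg for 90 min from pooled aliquots of K562 cells (2×10^6 cells/mL, 10 μM compound, 30 min) heated for 3 min across 48°C-58°C and extracted in PBS with 0.5% NP-40 at 4°C. Thermal stability values are relative to control samples and come from duplicates. They are given as log2 fold changes.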

Sequence of UniProt Q7Z3J2 (Q7Z3J2 whole entry, looked up): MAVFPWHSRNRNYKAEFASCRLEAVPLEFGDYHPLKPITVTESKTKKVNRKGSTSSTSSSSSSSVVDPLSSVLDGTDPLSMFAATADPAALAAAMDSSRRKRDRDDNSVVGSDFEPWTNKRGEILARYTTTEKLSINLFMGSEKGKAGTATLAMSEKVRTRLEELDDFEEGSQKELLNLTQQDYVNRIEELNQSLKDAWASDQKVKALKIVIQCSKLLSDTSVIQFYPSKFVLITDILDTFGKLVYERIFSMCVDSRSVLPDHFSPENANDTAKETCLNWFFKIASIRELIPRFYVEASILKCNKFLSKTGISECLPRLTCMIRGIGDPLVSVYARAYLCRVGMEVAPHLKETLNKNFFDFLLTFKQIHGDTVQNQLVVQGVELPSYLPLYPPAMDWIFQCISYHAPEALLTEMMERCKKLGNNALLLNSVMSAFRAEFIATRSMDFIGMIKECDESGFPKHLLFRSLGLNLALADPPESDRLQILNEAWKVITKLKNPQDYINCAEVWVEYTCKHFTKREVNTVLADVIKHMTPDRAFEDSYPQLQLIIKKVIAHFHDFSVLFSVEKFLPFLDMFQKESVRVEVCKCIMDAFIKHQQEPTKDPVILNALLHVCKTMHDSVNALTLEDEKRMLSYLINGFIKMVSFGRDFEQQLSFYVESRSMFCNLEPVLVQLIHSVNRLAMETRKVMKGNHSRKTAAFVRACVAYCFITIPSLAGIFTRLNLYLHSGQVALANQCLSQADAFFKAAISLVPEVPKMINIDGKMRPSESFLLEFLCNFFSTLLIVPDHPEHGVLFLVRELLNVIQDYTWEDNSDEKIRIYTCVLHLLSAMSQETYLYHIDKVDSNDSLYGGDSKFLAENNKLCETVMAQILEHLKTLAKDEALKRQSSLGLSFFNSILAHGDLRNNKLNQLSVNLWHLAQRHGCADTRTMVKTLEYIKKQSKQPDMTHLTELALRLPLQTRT
Sequence of UniProt Q9UID3 (Q9UID3 whole entry, looked up): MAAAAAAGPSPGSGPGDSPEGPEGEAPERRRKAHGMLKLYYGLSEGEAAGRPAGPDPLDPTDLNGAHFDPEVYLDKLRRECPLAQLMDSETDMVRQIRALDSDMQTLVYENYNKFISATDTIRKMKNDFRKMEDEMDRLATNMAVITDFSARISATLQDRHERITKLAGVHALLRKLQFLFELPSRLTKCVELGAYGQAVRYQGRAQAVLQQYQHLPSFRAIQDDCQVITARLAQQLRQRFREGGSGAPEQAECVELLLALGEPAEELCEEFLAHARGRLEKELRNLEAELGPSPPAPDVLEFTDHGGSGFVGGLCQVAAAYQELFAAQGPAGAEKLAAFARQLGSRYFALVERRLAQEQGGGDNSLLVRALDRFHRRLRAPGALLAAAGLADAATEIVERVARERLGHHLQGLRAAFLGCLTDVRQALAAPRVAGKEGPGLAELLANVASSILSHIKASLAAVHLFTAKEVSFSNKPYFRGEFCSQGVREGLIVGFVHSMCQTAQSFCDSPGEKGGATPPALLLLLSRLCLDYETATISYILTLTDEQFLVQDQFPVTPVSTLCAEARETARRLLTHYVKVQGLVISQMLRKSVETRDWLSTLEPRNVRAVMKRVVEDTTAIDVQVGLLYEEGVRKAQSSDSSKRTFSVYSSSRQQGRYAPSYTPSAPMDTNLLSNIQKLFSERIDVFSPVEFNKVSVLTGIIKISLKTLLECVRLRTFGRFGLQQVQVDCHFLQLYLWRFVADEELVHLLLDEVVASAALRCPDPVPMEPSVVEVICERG
Sequence of UniProt Q93009 (Q93009 whole entry, looked up): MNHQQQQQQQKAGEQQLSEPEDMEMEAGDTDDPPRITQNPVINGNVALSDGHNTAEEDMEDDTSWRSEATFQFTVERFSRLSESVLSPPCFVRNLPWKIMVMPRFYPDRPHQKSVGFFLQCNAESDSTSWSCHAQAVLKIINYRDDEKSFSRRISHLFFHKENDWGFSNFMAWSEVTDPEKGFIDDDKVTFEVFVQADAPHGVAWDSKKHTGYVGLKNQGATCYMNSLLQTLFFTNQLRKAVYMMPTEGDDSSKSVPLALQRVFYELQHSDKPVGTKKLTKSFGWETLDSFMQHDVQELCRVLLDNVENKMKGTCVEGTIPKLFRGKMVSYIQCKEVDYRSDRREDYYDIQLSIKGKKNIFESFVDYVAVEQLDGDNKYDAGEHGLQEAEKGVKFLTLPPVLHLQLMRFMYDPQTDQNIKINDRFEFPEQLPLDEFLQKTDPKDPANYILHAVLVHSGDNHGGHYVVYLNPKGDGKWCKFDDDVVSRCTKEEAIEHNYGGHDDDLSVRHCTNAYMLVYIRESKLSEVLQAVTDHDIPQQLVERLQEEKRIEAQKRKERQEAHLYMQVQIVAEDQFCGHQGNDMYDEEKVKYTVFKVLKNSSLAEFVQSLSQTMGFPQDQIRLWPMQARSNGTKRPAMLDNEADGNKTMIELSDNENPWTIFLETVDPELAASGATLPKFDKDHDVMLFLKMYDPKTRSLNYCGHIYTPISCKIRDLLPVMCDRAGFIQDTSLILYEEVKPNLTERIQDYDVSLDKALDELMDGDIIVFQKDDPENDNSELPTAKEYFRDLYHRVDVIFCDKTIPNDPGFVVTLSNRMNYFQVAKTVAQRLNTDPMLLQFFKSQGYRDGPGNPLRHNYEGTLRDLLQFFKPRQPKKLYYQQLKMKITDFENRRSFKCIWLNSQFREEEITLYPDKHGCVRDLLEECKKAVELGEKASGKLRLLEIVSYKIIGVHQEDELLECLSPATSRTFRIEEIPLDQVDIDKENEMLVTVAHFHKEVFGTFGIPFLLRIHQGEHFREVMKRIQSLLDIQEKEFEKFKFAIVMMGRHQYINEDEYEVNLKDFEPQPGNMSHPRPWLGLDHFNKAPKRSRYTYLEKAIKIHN
Sequence of UniProt Q96DX7 (Q96DX7 whole entry, looked up): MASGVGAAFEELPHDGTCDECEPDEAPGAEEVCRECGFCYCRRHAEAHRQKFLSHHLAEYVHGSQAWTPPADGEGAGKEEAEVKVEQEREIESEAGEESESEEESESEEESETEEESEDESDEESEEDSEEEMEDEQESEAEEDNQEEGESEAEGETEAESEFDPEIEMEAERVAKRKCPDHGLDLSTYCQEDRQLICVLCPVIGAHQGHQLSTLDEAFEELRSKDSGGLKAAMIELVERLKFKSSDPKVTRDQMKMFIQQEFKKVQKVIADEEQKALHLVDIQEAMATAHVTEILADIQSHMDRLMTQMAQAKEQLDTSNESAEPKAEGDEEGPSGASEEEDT
Sequence of UniProt Q86UV5 (Q86UV5 whole entry, looked up): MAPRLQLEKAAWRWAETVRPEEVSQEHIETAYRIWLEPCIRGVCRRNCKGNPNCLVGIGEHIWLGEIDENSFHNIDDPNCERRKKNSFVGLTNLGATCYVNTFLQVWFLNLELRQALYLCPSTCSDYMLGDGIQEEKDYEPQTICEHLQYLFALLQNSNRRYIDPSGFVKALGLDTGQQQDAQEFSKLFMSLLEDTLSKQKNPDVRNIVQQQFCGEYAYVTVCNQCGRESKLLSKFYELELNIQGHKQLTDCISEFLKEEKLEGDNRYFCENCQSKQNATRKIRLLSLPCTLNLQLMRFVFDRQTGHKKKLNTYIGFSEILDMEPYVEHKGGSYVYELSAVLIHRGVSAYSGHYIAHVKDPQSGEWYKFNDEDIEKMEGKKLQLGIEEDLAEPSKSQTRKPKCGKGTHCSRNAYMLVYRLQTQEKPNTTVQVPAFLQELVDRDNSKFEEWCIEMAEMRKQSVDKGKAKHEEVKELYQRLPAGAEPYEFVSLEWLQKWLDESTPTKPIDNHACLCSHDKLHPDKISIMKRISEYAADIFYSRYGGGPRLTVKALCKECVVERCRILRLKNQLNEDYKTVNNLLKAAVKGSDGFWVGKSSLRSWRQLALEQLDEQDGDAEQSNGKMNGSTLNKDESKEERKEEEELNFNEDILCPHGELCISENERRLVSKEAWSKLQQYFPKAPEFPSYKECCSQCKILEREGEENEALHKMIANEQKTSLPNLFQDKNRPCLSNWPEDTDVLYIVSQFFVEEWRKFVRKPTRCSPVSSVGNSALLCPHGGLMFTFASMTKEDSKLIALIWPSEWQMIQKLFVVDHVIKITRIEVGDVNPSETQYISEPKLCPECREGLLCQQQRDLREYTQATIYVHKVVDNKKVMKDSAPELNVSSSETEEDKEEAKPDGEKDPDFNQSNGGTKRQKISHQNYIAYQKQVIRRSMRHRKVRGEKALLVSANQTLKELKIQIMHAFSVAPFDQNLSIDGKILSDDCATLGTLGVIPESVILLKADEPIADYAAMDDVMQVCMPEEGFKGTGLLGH
Sequence of UniProt P13010 (P13010 whole entry, looked up): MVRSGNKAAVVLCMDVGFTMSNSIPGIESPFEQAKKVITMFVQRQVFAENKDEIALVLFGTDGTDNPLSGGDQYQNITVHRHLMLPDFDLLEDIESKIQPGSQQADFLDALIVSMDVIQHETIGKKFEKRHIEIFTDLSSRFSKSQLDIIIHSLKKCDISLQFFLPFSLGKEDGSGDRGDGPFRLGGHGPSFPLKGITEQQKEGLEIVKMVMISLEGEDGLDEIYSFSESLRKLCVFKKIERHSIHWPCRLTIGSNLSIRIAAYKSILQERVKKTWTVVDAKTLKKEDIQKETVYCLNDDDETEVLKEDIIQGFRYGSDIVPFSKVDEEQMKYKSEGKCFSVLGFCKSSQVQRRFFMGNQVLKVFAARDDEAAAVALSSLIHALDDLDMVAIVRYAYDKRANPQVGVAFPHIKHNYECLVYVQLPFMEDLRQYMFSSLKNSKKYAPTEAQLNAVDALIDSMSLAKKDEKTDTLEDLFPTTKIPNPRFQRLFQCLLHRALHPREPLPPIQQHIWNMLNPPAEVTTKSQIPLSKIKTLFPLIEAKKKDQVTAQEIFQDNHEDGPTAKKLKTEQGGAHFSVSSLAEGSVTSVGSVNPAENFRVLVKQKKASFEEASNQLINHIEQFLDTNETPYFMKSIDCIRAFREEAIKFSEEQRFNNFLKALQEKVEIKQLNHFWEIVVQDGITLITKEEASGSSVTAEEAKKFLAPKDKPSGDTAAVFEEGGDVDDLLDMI

Question: How did the log2 fold change turn out when TMEM8A (UniProt Q9HCN3) was run?
Answer: The log2 fold change was -0.011.

Question: Which log2 fold change does the source give for VPS41 (UniProt P49754) here?
Answer: The log2 fold change was 0.152.

Question: For VPS28 (UniProt Q9UK41), which log2 fold change is on record?
Answer: The log2 fold change was 0.064.

Question: How did the log2 fold change turn out when VPS35L (UniProt Q7Z3J2) was run?
Answer: The log2 fold change was 0.011.

Question: USP7 (UniProt Q93009) was tested. Which log2 fold change did it give?
Answer: The log2 fold change was 0.09.

Question: Which log2 fold change does the source give for WDR11 (UniProt Q9BZH6) here?
Answer: Its log2 fold change is 0.111.

Question: How did the log2 fold change turn out when VAMP7 (UniProt P51809) was run?
Answer: Its log2 fold change is 0.077.

Question: For TRAPPC13 isoform 5 (UniProt A5PLN9), which log2 fold change is on record?
Answer: The log2 fold change was 0.08.

Question: For UBC (UniProt P0CG48), which log2 fold change is on record?
Answer: The log2 fold change was 0.058.

Question: For UBE2Q1 (UniProt Q7Z7E8), which log2 fold change is on record?
Answer: The log2 fold change was 0.053.

Question: Which log2 fold change does the source give for TOP2A isoform 4 (UniProt P11388) here?
Answer: Its log2 fold change is -0.703.

Question: For TMEM106B (UniProt Q9NUM4), which log2 fold change is on record?
Answer: The log2 fold change was -0.008.

Question: With TMEM223 (UniProt A0PJW6) as the target, how does the log2 fold change read?
Answer: The log2 fold change was 0.118.

Question: How did the log2 fold change turn out when TRAM1 (UniProt Q15629) was run?
Answer: Its log2 fold change is -0.008.

Question: TNFRSF8 (UniProt P28908) was tested. Which log2 fold change did it give?
Answer: Its log2 fold change is 0.036.

Question: How did the log2 fold change turn out when TRMT10C (UniProt Q7L0Y3) was run?
Answer: Its log2 fold change is 0.085.

Question: Which log2 fold change does the source give for TXNL1 (UniProt O43396) here?
Answer: The log2 fold change was 0.056.

Question: For VPS18 (UniProt Q9P253), which log2 fold change is on record?
Answer: The log2 fold change was -0.03.

Question: How did the log2 fold change turn out when XRCC5 (UniProt P13010) was run?
Answer: The log2 fold change was 0.095.

Question: How did the log2 fold change turn out when VKORC1 (UniProt Q9BQB6) was run?
Answer: The log2 fold change was 0.083.

Question: With UBIAD1 (UniProt Q9Y5Z9) as the target, how does the log2 fold change read?
Answer: The log2 fold change was 0.068.

Question: With TMEM164 (UniProt Q5U3C3) as the target, how does the log2 fold change read?
Answer: The log2 fold change was 0.257.

Question: For VPS16 (UniProt Q9H269), which log2 fold change is on record?
Answer: Its log2 fold change is 0.106.

Question: How did the log2 fold change turn out when VTI1A (UniProt Q96AJ9) was run?
Answer: Its log2 fold change is 0.091.

Question: For VARS2, A0A0G2JL52, which log2 fold change is on record?
Answer: Its log2 fold change is 0.044.

Question: How did the log2 fold change turn out when WEE1 (UniProt P30291) was run?
Answer: Its log2 fold change is -0.059.

Question: Which log2 fold change does the source give for TMEM208 (UniProt Q9BTX3) here?
Answer: The log2 fold change was 0.088.

Question: With TNNC2 (UniProt P02585) as the target, how does the log2 fold change read?
Answer: The log2 fold change was 0.06.

Question: Which log2 fold change does the source give for USP48 isoform 8 (UniProt Q86UV5) here?
Answer: The log2 fold change was 0.191.

Question: TRIM44 (UniProt Q96DX7) was tested. Which log2 fold change did it give?
Answer: The log2 fold change was -0.002.

Question: Which log2 fold change does the source give for WARS1 (UniProt G3V227) here?
Answer: Its log2 fold change is 0.042.

Question: How did the log2 fold change turn out when UPF3B (UniProt Q9BZI7) was run?
Answer: The log2 fold change was -0.161.

Question: With VPS51 (UniProt Q9UID3) as the target, how does the log2 fold change read?
Answer: Its log2 fold change is 0.047.

Question: TRAPPC11 (UniProt Q7Z392) was tested. Which log2 fold change did it give?
Answer: Its log2 fold change is 0.077.

Question: With TSEN2 (UniProt Q8NCE0) as the target, how does the log2 fold change read?
Answer: The log2 fold change was 0.044.

Question: With XIAP (UniProt P98170) as the target, how does the log2 fold change read?
Answer: The log2 fold change was 0.
